Laboratory results: PubChem BioAssay (EPA / NIEHS)
Active and inactive are the calls of the source. How the source made its calls: active means hit-call score of the fitted dose curve at least 0.9, where 1 is the maximum; inactive means score below 0.9.

Columns and labels:
[1] = ATG_CRE_CIS: Attagene CIS-FACTORIAL HepG2 Assay for human cAMP Responsive Element (CRE) binding protein 3 (AID 2282926); conditions: HepG2 CRE cis-reporter, Attagene multiplexed mRNA; actives raise or lower the signal
Procedure, shortened: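 Capillary electrophoresis of 6-FAM-labelled, HpaI-digested PCR products quantified reporter transcripts. These came from HepG2 transiently transfected with cis-element reporters and exposed to test chemicals for 24 hours, with DMSO defining baseline activity.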

[2] = molecular target: CCAAT/enhancer-binding protein beta (Homo sapiens) (UniProt P17676); test: ATG_C_EBP_CIS: Attagene CIS-FACTORIAL HepG2 Assay for human CCAAT/Enhancer Binding Protein (C/EBP) beta (AID 2282927); conditions: HepG2 Attagene cis-factorial transcription factor reporter; actives raise or lower the signal
Procedure, shortened: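 Endogenous transcription factor activity in human liver HepG2 cells is inferred from induction of a CEBPB-linked reporter mRNA. Exposure lasts 24 h; activity is fitted in both directions relative to DMSO.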

[3] = ATG_CMV_CIS: Attagene CIS-FACTORIAL HepG2 Assay for human CMV (Internal Marker) (AID 2282928); conditions: HepG2 CMV promoter reporter, transcription factor profiling; actives raise or lower the signal;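 further: endpoint acts as a background internal control marker rather than a target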
Procedure, shortened: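 Reporter transcripts from transfected HepG2 cells are isolated after 24 h of chemical dosing, reverse-transcribed and amplified. Fragments labeled with 6-FAM are cut with HpaI and quantified by capillary electrophoresis; DMSO defines baseline.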

[4] = ATG_DR4_LXR_CIS: Attagene CIS-FACTORIAL HepG2 Assay for human Liver X Receptor (LXR), DR4 submotif (AID 2282929); conditions: HepG2 Attagene DR4 cis-reporter, mRNA transcription; actives raise or lower the signal
Procedure, shortened: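 Fluorescence intensity of labelled reporter cDNA fragments, separated by capillary electrophoresis, gives the signal. HepG2 cells bearing cis-regulated reporter constructs were treated 24 h; activity fitted bidirectionally relative to DMSO negative control.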

[5] = molecular target: Aryl hydrocarbon receptor (Homo sapiens) (UniProt P35869); test: ATG_Ahr_CIS: Attagene CIS-FACTORIAL HepG2 Assay for human Aryl Hydrocarbon Receptor (Ahr) (AID 2282930); conditions: HepG2 AhR cis-factorial reporter transcription; actives raise or lower the signal
Procedure, shortened: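 Transient MRTU transfection of HepG2 → 24 h compound exposure → total RNA, oligo(dT) RT → PCR, 6-FAM extension, HpaI cut → CE fluorescence. DMSO = baseline; bidirectional curve fit.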

[6] = ATG_AP_1_CIS: Attagene CIS-FACTORIAL HepG2 Assay for human Activator Protein 1 (AP-1) (AID 2282931); conditions: HepG2 Attagene cis-factorial AP-1 reporter mRNA; actives raise or lower the signal
Procedure, shortened: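 Multiplexed HepG2 reporter assay, 24 h dosing. mRNA induction detected by RT-PCR plus capillary electrophoresis. Activity fitted in both directions against DMSO.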

[7] = ATG_AP_2_CIS: Attagene CIS-FACTORIAL HepG2 Assay for human Activator Protein 2 (AP-2) (AID 2282932); conditions: HepG2 AP-2 cis-reporter, Attagene transcription factor profiling; actives raise or lower the signal
Procedure, shortened: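 Transiently transfected HepG2 cells are exposed to chemical for 24 h. Reporter transcripts are then measured as fluorescence following RT-PCR and capillary separation, and gain- or loss-of-signal is fitted relative to DMSO.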

[8] = ATG_BRE_CIS: Attagene CIS-FACTORIAL HepG2 Assay for human Bone Morphogenetic Protein (BMP) Response Element (BRE) (AID 2282933); conditions: HepG2 BMP response element reporter, Attagene transcription factor profiling; actives raise or lower the signal
Procedure, shortened: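 HepG2 cells transiently transfected with CIS reporter units (endogenous TF activity, BMP response element), dosed 24 h. Reporter mRNA quantified by RT-PCR, fluorescent labelling and capillary electrophoresis; bidirectional fit vs DMSO baseline.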

[9] = molecular target: Retinoic acid receptor alpha (Homo sapiens) (UniProt P10276); test: ATG_DR5_RAR_CIS: Attagene CIS-FACTORIAL HepG2 Assay for human Retinoic Acid Receptor Alpha (RARE), DR5 submotif (AID 2282934); conditions: HepG2 Attagene cis-factorial RARE DR5 reporter, mRNA; actives raise or lower the signal;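 on AC50: reporter responds to endogenous RAR alpha beta and gamma in HepG2 not RARA alone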
Procedure, shortened: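 Transient MRTU transfection of HepG2; 24 h compound treatment; TriZol RNA, oligo(dT) RT, PCR, FAM labelling, capillary electrophoresis. Bidirectional fit vs DMSO. Endogenous TF activity at DR5 RARE.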

[10] = molecular target: Transcription factor E2F1 (Homo sapiens) (UniProt Q01094); test: ATG_E2F_CIS: Attagene CIS-FACTORIAL HepG2 Assay for human E2F Transcription Factor 1 (AID 2282935); conditions: HepG2 Attagene cis-reporter, E2F reporter RNA transcripts; actives raise or lower the signal
Procedure, shortened: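 Fluorescent RT-PCR products, digested with HpaI for 2 h at 37 C, are separated by capillary electrophoresis. Source RNA comes from transfected HepG2 cultures treated for 24 h.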

[11] = ATG_E_Box_CIS: Attagene CIS-FACTORIAL HepG2 Assay for human Enhancer Box (E-box) (AID 2282936); conditions: HepG2 E-box cis-reporter transcription, actives raise or lower the signal
Procedure, shortened: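 Fluorescent reporter fragments separated by capillary electrophoresis gave the signal; mRNA came from HepG2 cells transfected with cis-element reporters and treated 24 h. Curves fitted bidirectionally relative to DMSO controls.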

[12] = ATG_M_61_CIS: Attagene CIS-FACTORIAL HepG2 Assay for M61 Transcription Factor (Internal Marker) (AID 2282937); conditions: HepG2 Attagene CIS-FACTORIAL M61 internal marker reporter; actives raise or lower the signal
Procedure, shortened: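 Endogenous transcription factor activity in HepG2 is read through transiently transfected cis-element reporter units. After 24 h dosing, RNA undergoes reverse transcription, PCR and primer extension with 6-FAM before capillary electrophoresis; DMSO-referenced bidirectional fit.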

[13] = ATG_EGR_CIS: Attagene CIS-FACTORIAL HepG2 Assay for human Early Growth Response 1 (EGR1) (AID 2282938); conditions: HepG2 Attagene CIS-FACTORIAL EGR reporter mRNA; actives raise or lower the signal
Procedure, shortened: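 Activity is taken as induction or loss of reporter mRNA versus DMSO, fitted bidirectionally. Transcripts from cis-regulated reporter units in transiently transfected HepG2 were measured after 24 h by RT-PCR with capillary electrophoresis.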

Measured: AC50

Aryl hydrocarbon receptor (Homo sapiens), sequence (P35869 whole entry, looked up): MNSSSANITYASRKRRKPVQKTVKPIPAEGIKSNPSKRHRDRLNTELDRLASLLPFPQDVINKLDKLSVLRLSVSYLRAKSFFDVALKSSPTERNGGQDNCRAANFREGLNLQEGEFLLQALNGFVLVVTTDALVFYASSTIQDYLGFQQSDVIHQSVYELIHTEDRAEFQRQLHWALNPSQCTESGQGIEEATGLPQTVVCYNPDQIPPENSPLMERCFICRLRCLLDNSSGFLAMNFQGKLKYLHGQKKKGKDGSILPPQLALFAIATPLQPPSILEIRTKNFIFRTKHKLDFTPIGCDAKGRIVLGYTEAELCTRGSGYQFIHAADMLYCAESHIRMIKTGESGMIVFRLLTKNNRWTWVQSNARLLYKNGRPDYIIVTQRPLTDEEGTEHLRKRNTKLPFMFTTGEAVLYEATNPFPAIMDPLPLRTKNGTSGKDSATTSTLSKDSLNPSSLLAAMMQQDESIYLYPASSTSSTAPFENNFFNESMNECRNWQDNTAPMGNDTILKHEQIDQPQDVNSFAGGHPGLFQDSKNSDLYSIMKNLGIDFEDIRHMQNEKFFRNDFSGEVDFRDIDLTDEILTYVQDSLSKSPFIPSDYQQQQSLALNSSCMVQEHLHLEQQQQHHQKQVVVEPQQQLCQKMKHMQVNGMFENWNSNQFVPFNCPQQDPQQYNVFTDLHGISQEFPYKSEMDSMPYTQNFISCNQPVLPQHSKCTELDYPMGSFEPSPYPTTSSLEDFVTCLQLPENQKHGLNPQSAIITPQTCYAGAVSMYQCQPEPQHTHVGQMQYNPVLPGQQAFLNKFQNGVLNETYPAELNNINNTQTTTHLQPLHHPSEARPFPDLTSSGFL
CCAAT/enhancer-binding protein beta (Homo sapiens), sequence (P17676 whole entry, looked up): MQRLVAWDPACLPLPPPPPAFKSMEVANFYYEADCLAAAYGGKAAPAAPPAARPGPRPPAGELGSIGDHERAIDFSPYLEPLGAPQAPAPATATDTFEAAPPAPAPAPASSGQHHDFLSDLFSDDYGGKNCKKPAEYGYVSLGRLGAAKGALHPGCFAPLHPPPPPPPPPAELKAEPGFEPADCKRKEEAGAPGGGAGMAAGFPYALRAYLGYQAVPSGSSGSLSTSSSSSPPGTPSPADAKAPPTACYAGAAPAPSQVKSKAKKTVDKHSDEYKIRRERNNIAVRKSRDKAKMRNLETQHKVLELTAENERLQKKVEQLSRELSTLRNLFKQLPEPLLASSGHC
Retinoic acid receptor alpha (Homo sapiens), sequence (P10276 whole entry, looked up): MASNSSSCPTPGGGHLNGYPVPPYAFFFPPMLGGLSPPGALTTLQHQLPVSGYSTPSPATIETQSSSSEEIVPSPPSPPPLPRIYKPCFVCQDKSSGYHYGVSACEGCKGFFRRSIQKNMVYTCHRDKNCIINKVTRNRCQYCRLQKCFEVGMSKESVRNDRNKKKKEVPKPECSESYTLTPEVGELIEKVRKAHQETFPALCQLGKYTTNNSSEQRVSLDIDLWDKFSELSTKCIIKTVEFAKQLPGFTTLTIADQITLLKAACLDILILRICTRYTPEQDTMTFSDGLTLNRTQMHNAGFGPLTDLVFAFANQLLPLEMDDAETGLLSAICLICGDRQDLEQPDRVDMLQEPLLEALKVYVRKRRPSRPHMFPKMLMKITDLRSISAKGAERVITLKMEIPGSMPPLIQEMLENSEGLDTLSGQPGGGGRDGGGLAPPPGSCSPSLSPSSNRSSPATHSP
Transcription factor E2F1 (Homo sapiens), sequence (Q01094 whole entry, looked up): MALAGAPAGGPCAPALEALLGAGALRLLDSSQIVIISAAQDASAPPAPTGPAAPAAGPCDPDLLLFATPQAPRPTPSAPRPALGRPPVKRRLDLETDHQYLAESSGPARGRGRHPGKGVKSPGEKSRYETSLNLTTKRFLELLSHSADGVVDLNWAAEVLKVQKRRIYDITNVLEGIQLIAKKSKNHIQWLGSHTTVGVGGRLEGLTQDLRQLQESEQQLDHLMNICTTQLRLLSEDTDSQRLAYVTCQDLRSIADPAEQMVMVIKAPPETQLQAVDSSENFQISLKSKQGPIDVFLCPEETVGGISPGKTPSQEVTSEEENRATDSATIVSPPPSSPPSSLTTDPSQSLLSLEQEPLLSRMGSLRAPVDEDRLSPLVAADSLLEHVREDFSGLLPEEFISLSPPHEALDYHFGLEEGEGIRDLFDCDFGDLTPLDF

C[C@@H]1O[C@@H](O[C@H]2C[C@@H](O)[C@]3(CO)[C@H]4[C@H](O)C[C@]5(C)[C@@H](C6=CC(=O)OC6)CC[C@]5(O)[C@@H]4CC[C@]3(O)C2)[C@H](O)[C@H](O)[C@H]1O
inactive: [3] | [5] | [8] | [10] | [11] | [12]
active: [1] 0.512 µM | [2] 0.0716 µM | [4] 0.207 µM | [6] 0.215 µM | [7] 119 nM | [9] 155 nM | [13] 0.0716 µM

CCN(CCO)CCO
inactive: all assays above

Nc1ncn[nH]1
not listed: [12]
inactive: all other assays above

[Cl][Sn]([c]1ccccc1)([c]1ccccc1)[c]1ccccc1
inactive: [2] | [3] | [6] | [8] | [10] | [12]
active: [1] 0.367 µM | [4] 0.67 µM | [5] 1.09 µM | [7] 503 nM | [9] 227 nM | [11] 252 nM | [13] 0.257 µM

Cc1ccccc1OP(=O)(Oc1ccccc1C)Oc1ccccc1C
active: [4] 13.9 µM | [6] 17.5 µM | [10] 69.7 µM
inactive: all other assays above

CCCCCCCCBr
inactive: all assays above

CCCCCCCCCCBr
active: [3] 163 µM
inactive: all other assays above

C#CCO
inactive: all assays above

CC1(C)[C@H](/C=C2\CCSC2=O)[C@@H]1C(=O)OCc1coc(Cc2ccccc2)c1
active: [4] 17.9 µM | [6] 144 µM | [13] 19 µM
not listed: [12]
inactive: all other assays above

O=NN1CCCCCC1
inactive: all assays above

CCOP(=S)(OCC)O/N=C(\C#N)c1ccccc1
active: [4] 27.7 µM | [5] 0.657 µM | [6] 42.3 µM | [8] 31.6 µM
not listed: [12]
inactive: all other assays above

N#Cc1ccccc1N
active: [5] 33.2 µM
not listed: [9]
inactive: all other assays above

COP(=S)(OC)Oc1cc(Cl)c(I)cc1Cl
active: [1] 29.6 µM | [2] 27.9 µM | [3] 50.2 µM | [4] 46.6 µM | [7] 22500 nM | [13] 41.3 µM
inactive: [5] | [6] | [8] | [9] | [10] | [12]

ClCCCCl
not listed: [11]
inactive: all other assays above

CC(C)[N+](=O)[O-]
not listed: [9]
inactive: all other assays above

COc1nn(C(=O)NS(=O)(=O)c2ccccc2OC(F)(F)F)c(=O)n1C
not listed: [11] | [13]
inactive: all other assays above

C[N+](C)(C)Cc1ccccc1
not listed: [9]
inactive: all other assays above

Clc1cc(C(Cl)(Cl)Cl)cnc1Cl
active: [4] 8.81 µM | [6] 12.6 µM | [10] 33.4 µM | [11] 4540 nM | [13] 8.77 µM
not listed: [9]
inactive: all other assays above

Clc1cnc(Oc2ccc(Oc3ncc(Cl)cc3Cl)cc2)c(Cl)c1
active: [5] 5.93 µM
not listed: [11]
inactive: all other assays above

Cc1cc(C(C)(C)c2ccc(O)c(C)c2)ccc1O
active: [1] 21.8 µM | [3] 89.3 µM | [4] 12.1 µM | [5] 89 µM | [6] 83.9 µM | [13] 32.4 µM
inactive: [2] | [7] | [8] | [10] | [11] | [12]

CC(F)(F)CC(F)(F)F
not listed: [11] | [12]
inactive: all other assays above

N#Cc1ccc(Cl)cc1
not listed: [9] | [13]
inactive: all other assays above

OC[C@@H](O)[C@H]1O[C@@H]2O[C@H](C(Cl)(Cl)Cl)O[C@@H]2[C@H]1O
not listed: [11]
inactive: all other assays above

COC(F)(C(F)(F)C(F)(F)F)C(F)(C(F)(F)F)C(F)(F)F (stereo unspecified)
not listed: [11]
inactive: all other assays above

Brc1ccc(Oc2c(Br)cc(Br)cc2Br)c(Br)c1
not listed: [11] | [13]
inactive: all other assays above

O=S1OC[C@@H]2[C@H](CO1)[C@]1(Cl)C(Cl)=C(Cl)[C@@]2(Cl)C1(Cl)Cl (stereo partly specified)
active: [3] 100 µM | [4] 27.1 µM | [6] 100 µM
not listed: [9]
inactive: all other assays above
